High-throughput results from PubChem BioAssay.
Shown are actives, neighbours in structure and some others; about 1.5% of the full set was active somewhere.
LANA-H2B inh: blocks KSHV LANA binding to histone H2A/H2B. cell-free LANA-H2A/H2B peptide, fluorescence polarization. inhibition, % (test concentration not listed). 320,000 compounds, 0.6% hits. AID 2629; in the data active = inhibition mostly above about 10%, no sharp cut-off; inactive = mostly below about 6.7%
Target sequence (Q9QR71 whole entry, looked up): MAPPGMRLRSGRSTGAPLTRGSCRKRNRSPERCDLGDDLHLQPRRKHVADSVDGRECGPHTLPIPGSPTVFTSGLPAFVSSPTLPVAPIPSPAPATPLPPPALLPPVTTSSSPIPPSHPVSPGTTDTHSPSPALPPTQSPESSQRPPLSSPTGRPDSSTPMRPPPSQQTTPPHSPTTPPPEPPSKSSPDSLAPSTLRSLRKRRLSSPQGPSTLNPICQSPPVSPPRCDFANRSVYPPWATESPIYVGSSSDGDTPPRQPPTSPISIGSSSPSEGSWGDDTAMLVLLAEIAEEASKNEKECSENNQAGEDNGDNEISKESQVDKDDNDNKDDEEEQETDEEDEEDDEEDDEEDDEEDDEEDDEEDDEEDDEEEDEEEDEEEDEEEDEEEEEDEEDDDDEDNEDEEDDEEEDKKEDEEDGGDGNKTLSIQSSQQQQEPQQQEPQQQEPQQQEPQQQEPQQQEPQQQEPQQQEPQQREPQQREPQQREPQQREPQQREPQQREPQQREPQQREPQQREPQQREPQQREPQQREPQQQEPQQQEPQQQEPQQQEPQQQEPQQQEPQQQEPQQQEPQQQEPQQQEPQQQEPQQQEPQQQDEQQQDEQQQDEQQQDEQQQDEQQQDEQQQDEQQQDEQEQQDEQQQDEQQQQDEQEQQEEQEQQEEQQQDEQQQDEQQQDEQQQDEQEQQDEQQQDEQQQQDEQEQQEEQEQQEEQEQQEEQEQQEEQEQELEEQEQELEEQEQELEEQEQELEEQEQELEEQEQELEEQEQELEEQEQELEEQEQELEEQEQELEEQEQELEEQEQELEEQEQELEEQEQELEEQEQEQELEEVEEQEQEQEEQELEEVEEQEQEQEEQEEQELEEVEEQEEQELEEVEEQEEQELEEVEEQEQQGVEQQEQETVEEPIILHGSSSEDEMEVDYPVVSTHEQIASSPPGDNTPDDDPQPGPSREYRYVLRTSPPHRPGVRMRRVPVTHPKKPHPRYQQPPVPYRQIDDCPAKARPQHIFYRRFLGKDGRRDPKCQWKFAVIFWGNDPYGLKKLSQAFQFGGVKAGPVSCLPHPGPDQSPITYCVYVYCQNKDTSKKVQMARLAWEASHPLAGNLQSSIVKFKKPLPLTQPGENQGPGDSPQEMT
EBV gp42 inh: blocks Epstein-Barr virus glycoprotein 42 binding; Q1HVG2; Fluorescence polarization binding assay, mP read-out; inhibition, % (tested at 21.74 µM); 220,000 compounds, 0.42% hits; AID 1085; in the data active = inhibition above about 50%
E coli Lon inh: E. coli protease La inhibition; P0A9M0; purified E. coli Lon protease, fluorescence polarization; inhibition, % at 7.94 µM; 360,000 compounds, 0.42% hits; AID 602123; in the data active = inhibition above about 13%, passing the limit was not always enough
LANA DNA inh: blocks KSHV LANA C-terminal domain binding to DNA. inhibition, % at 9 µM. MBP-C-LANA/FAM-LBS DNA binding, fluorescence polarization. 340,000 compounds, 0.078% hits;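 active = highest replicate inhibition at or above 60% at 9 µM, even if other replicates fall short; inactive = all replicates below 60% inhibition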
GLD-1 RNA inh: GLD-1-TGE RNA interaction inhibition (C. elegans) | purified GLD-1 + fluorescein TGE RNA, fluorescence polarization | Q17339 | 320,000 compounds, 0.44% hits | inhibition, % at 5.96 µM;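 active = percent inhibition above a per-plate cutoff, the plate mean of test compounds plus 3 SD, cut at about 30% in these data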
Keap1 Nrf2 FP: inhibitors of human Keap1-Nrf2 protein-protein interaction. Keap1 Kelch-Nrf2 peptide fluorescence polarization, 1536-well. 340,000 compounds, 0.15% hits. inhibition, % at 9.4 µM; in the data active = inhibition above about 12%;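 also: human Keap1 Kelch domain with fluorescein labeled Nrf2 9mer peptide probe; higher means more block of Keap1 binding to Nrf2 peptide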
Numbers stand for hits; i = inactive; nt = not tested or not shown; + = active, no number.

SMILES	LANA-H2B inh	EBV gp42 inh	E coli Lon inh	LANA DNA inh	GLD-1 RNA inh	Keap1 Nrf2 FP
O=C(NNC(=O)C1CCCN(c2ncccn2)C1)c1ccncc1 (stereo unspecified)	12	i	i	i	i	i
CC(=O)NN1C(=O)c2ccc3c4c(ccc(c24)C1=O)C(=O)N(NC(C)=O)C3=O	i	nt	i	i	i	i
Cc1ccc(S(=O)(=O)/C(C#N)=C/c2c[nH]c3ccccc23)cc1	17	i	i	i	i	i
CC1(C)C2CCC1(C)C(OCC[N+](C)(C)CC(=O)OC1CCCCC1)C2 (stereo unspecified)	27	i	i	i	i	i
CN(C)c1cccc(C(=O)OCc2cc(=O)oc3cc(O)ccc23)c1	i	52	i	i	i	i
CCOC(=O)CCCCC(=O)c1[nH]c(=O)[nH]c1C[n+]1ccccc1	17	i	nt	nt	i	nt
COc1cc(C=NCc2ccccc2)ccc1O	nt	nt	i	nt	nt	nt
CCNC(=O)COC(=O)c1cc(C)n(-c2ccccc2)c1C	i	i	i	i	i	i
CCCCOC(=O)CSc1nc2c(c(=O)[nH]c(=O)n2C)n1C/C=C(\C)Cl	12	i	i	i	i	i
N#CC1C(=N)Cc2ccccc2-c2ccccc21 (stereo unspecified)	nt	nt	i	i	nt	i
CCOC(=O)[C@]12CCCC=C1N(Cc1cccc3ccccc13)C(=O)[C@H](CC(=O)NCc1cccs1)C2	nt	nt	i	nt	nt	nt
CCOc1ccc(Nc2ccc(N)c(S(=O)(=O)O)c2)cc1	nt	nt	i	87.9	nt	i
C/C(=N\NC(=O)CSc1nc(C)cc(C)n1)c1cccs1	25	i	i	i	i	i
O=C(c1ccccn1)N(CC1CCCO1)C1(C(=O)NC2CCCCC2)CCCCC1 (stereo unspecified)	25	i	i	i	i	i
Cc1ccc(Cn2cc(CN3CC(N4CCN(Cc5ccccc5F)CC4)CS3(=O)=O)nn2)cc1 (stereo unspecified)	nt	nt	i	nt	nt	nt
O=Cc1ccc2oc3nc4n(c(=O)c3c(=O)c2c1)CCCS4	i	85	i	i	i	i
CCCCOc1ccc(C2C3CN(C(=O)OCC)CC=C3C(C#N)=C(N)C2(C#N)C#N)cc1OC (stereo unspecified)	i	i	i	i	i	i
COc1ccc(CCNC(=O)c2cccn2C)cc1	29.9	nt	i	i	i	i
O=C(Nc1nnc(-c2ccccc2Cl)o1)c1cc2cc([N+](=O)[O-])ccc2s1	nt	67.6	nt	nt	nt	nt
CC(=O)C1CCC2C3C=CC4=CC(=O)CCC4(C)C3CCC12C (stereo unspecified)	nt	nt	i	nt	nt	nt
C=C(CN(C)C)C(=O)c1cc(C)ccc1C	nt	nt	i	i	nt	i
O=C(N/N=C/c1c[nH]c2ccccc12)c1ccc(Br)cc1	i	nt	i	i	i	i
CSCCC(NS(=O)(=O)c1cc(C(=O)O)ccc1Cl)C(=O)O (stereo unspecified)	i	i	i	i	i	i
C=CCn1c(SCC(=O)N(C(C)CC)C2CCS(=O)(=O)C2)nc2ccccc2c1=O (stereo unspecified)	nt	nt	i	i	nt	i
CSCCC(NS(=O)(=O)c1ccc(Cl)c(Cl)c1)C(=O)O (stereo unspecified)	17.3	i	i	i	i	i
SMILES	LANA-H2B inh	EBV gp42 inh	E coli Lon inh	LANA DNA inh	GLD-1 RNA inh	Keap1 Nrf2 FP
CCCc1cc(=O)[nH]c(SCC(=O)N2CCc3ccccc3C2)n1	+	nt	i	i	i	i
OCc1ccccc1-c1ccc2nncn2c1	nt	nt	i	nt	nt	nt
COc1cccc2cc(C(C)N(CCCN3CCOCC3)C(=S)Nc3cccc(C)c3)oc12 (stereo unspecified)	12.5	i	i	i	i	i
Cc1c([N+](=O)[O-])c([N+](=O)[O-])nn1CC(=O)N1CCOCC1	i	i	i	i	i	i
O=C(/C=C/c1ccc(F)cc1)OCC(=O)c1ccc[nH]1	86	nt	i	i	i	i
O=C(CCCN1CCC(C(O)c2ccc(F)cc2)CC1)c1ccc(F)cc1 (stereo unspecified)	nt	nt	i	nt	nt	nt
COc1cc(CN2CCC(n3nccc3NC(=O)c3ccc4c(c3)OCO4)CC2)ccc1O	47.2	nt	i	i	i	i
